Screening data: PubChem, SRMLSC
Spn PMK inh = S. pneumoniae PMK inhibitors, primary screen, biochemical, mevalonate pathway, pilot trial included | hit rate 0.49% among 65,000 | inhibition, % at 10 µM | purified PMK, PK/LDH-coupled NADH absorbance 340 nm | phosphomevalonate kinase (Streptococcus pneumoniae D39);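 active = top-ranked compounds by inhibition in the single 10 µM screen, taking a fixed number of the strongest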;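 note: 0% = full reaction with DMSO carrier and 100% = background rate without enzyme reaction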
Autofluor 339 = intrinsic fluorescence of library compounds, ex339/em460 – biochemical, MLSMR library, data from DPM-DC assay, artefact control, profiling panel; compound autofluorescence, ex339/em460 nm, NADH buffer; active compounds read high; 1 = no-compound wells, NADH background; fluorescence fold increase at 10 µM; hit rate 5.5% among 65,000;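 active = at 10 µM, mean starting fluorescence two-fold or more over control wells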;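 note: signal is the first read of a kinetic run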
A340 absorber = compound light absorbance at 340 nm, profiling panel, artefact control, biochemical, MLSMR library, data from PS, PMK, MK assays | compound absorbance at 340 nm, fold over control | fold change at 10 µM | 65,000 tested, under 10 active;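 active = at 10 µM dose, initial 340 nm absorbance at least 2 fold that of control wells; inactive = change under 2 fold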;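 note: initial absorbance extrapolated from kinetic A340 decline of NADH oxidation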
MK inhibit = S. pneumoniae MK inhibitors, primary screen, biochemical, PK/LDH-coupled NADH absorbance | mevalonate kinase [Streptococcus pneumoniae D39] | purified MK, PK/LDH-coupled NADH absorbance 340 nm | inhibition, % at 10 µM | hit rate 0.48% among 65,000 | AID 555, 2006;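 active = ranked among the strongest by inhibition in the single 10 µM screen, a fixed top-ranked set picked for dose follow-up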
NADH coupling = inhibitors of PK/LDH coupling enzymes, profiling panel, artefact control, biochemical, MLSMR library. coupled PK/LDH NADH assays, four targets. IC50, µM (highest dose often 10 µM), inactives show at the highest dose inhibition. hit rate 0.02% among 65,000;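 active = single-dose screening hits from any of four coupled enzyme assays that gave an IC50 when retested across doses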;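 note: the DPM-DC format reads NADH fluorescence rather than 340 nm absorbance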
Spn DPM-DC inh = S. pneumoniae DPM-DC inhibitors, primary screen, biochemical, PK/LDH-coupled NADH fluorescence; diphosphomevalonate decarboxylase (Streptococcus pneumoniae D39); purified DPM-DC; calls only at 10 µM; hit rate 0.49% among 65,000; AID 556, 2006;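 active = the 320 compounds with the highest percent inhibition in the single-dose primary screen, excluding strongly autofluorescent ones, cut at about 32% in these data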;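 note: kinetic rate of NADH fluorescence loss reporting ADP formed by the decarboxylase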
Numbers without * were called inactive; i = inactive; nt = not tested or not shown; + = active, no number; [ ] = remark or other dose. In the library only some 6.3% were active in any assay of this set; here they are far more common.

SMILES	Spn PMK inh	Autofluor 339	A340 absorber	MK inhibit	NADH coupling	Spn DPM-DC inh
COCc1cc(=O)n2c([nH]c3ccccc32)c1C#N	9	4.8*	0.99	6	8%	nt
Cc1ccc2c(c1)N(CC(=O)N1CCc3ccccc3C1)C(=O)CO2	12	1.1	0.98	0	4%	i
O=C(CSc1nnc(CNc2ccc(Cl)cc2)o1)Nc1nc2c(s1)CCCC2	16	0.98	0.99	7	9%	i
CCOC(=O)c1cnn(CCOC(=O)Cc2cccs2)c1NC(=O)Cc1cccs1	15	1.1	0.99	8	8%	i
COCCNC(=O)c1cc2c(=O)n3cccc(C)c3nc2n(Cc2ccncc2)c1=N	13	3.9*	1.1	0	7%	nt
CCOC(=O)C1CCN(Cc2cn[nH]c2-c2ccccc2)CC1	12	3.8*	1	7	10%	nt
COc1ccc(-c2nc(C#N)c(NCC3CCCO3)o2)cc1 (stereo not given)	0	2.3*	1.1	4	2%	nt
COc1ccc(Cl)cc1NC(=O)c1ccco1	6	1.1	1.1	8	5%	i
COc1ccc(CCn2c(N)c(C(=O)NCc3ccco3)c3nc4ccccc4nc32)cc1OC	3	3.6*	1	10	7%	nt
CCOC(=O)CN(C(=O)CSc1nnc2c(n1)[nH]c1ccc(OC)cc12)c1ccc(F)cc1	7	1.1	1	10	6%	i
COc1ccc(OC)c(-c2nnc(-c3ccc(C)o3)o2)c1	10	3.9*	1.1	12	11%	nt
O=C(NC12CC3CC(CC(C3)C1)C2)c1ccccc1O	6	2.2*	1	9	7%	i
COCCCn1c(=N)c(C(N)=S)cc2c(=O)n3cccc(C)c3nc21	19	1.9	0.99	2	9%	i
Nc1nc(NC(=O)c2ccco2)nn1-c1ccccc1	0	1.1	1	6	2%	i
COc1ccc(C(=O)n2ccc(C)n2)cc1Br	5	1.1	0.99	8	4%	i
COc1ccc(C(=O)c2coc3ccc(O)c(CN4CCOCC4)c23)cc1	1	1	1	6	2%	i
CC(C)(C)NC(=O)c1ccc2c(c1)N(CC(=O)N1CCN(c3ccc(F)cc3)CC1)C(=O)C(C)(C)O2	21	0.95	0.97	6	10%	i
CCOC(=O)c1cccc(NC(=O)c2cnccn2)c1	10	1	1	10	7%	i
COc1nc(Nc2ccc(-c3nc4ccccc4o3)cc2)nc(N2CCOCC2)n1	0	3.7*	1.1	8	4%	nt
COCCCn1c(=N)c(C(=O)NCC2CCCO2)cc2c(=O)n3ccccc3nc21 (stereo not given)	13	4.9*	1	4	9%	nt
Cc1cc(N2CCC(C)CC2)n2ncc(-c3ccccc3)c2n1	13	3*	1	9	10%	i
Cc1ccc(CN(Cc2cc3cc(C)ccc3[nH]c2=O)C(=O)N2CCOCC2)cc1	15	1.6	1	8	14%	i
O=C(O)CCCNCc1ccccc1F	11	1.1	0.98	5	5%	i
O=C(Nc1ccc2oc(-c3ccccc3)nc2c1)c1ccncc1	6	1.1	1.1	7	4%	i
c1ccc(-c2nc3c4ccccc4nc(N4CCN(c5ccccn5)CC4)n3n2)cc1	10	1.6	0.99	4	10%	i
SMILES	Spn PMK inh	Autofluor 339	A340 absorber	MK inhibit	NADH coupling	Spn DPM-DC inh
Cc1ccc2[nH]c(=O)c(CN(Cc3cccs3)Cc3nnnn3Cc3ccccc3)cc2c1	11	1.2	1	8	6%	i
COc1ccc(-c2cc(C(F)(F)F)n3ncc(C(=O)NCC4CCCO4)c3n2)cc1 (stereo not given)	5	3*	1.1	8	2%	nt
O=C(c1ccccc1)c1nc[nH]c1C(=O)Nc1ccccc1	0	1.1	0.97	4	1%	i
O=c1cc(O)c2c(=O)[nH]c(=O)n(-c3ccccc3)c2[nH]1	25*	1.1	1	4	10%	i
CN(C)c1oc(-c2ccc(OCc3ccccc3)cc2)nc1C#N	14	3.9*	1.1	10	12%	nt
Cc1cc(N2CCN(C(=O)c3ccco3)CC2)n2ncc(-c3ccccc3)c2n1	10	1.4	1.1	0	4%	i
O=C1CC(c2ccccc2)Cc2nc(N3CCc4ccccc43)ncc21 (stereo not given)	16	3*	1	4	4%	nt
N#Cc1nc(COc2cccc(Cl)c2)oc1N1CCCC1	0	1.1	1	4	1%	i
Cc1ccc2c(c1)c1c3n2CCN(C(=O)Cn2c(-c4ccccc4)noc2=O)C3CCC1 (stereo not given)	12	3.2*	1	4	10%	i
Cc1n[nH]c(=S)n(/N=C/c2ccccn2)c1=O	43*	1.1	1.1	11	23%	i
COc1cccc(C(=O)Nc2ccc(-c3nc4ccccc4o3)c(O)c2)c1	12	2.1*	1.2	4	8%	nt
Cc1ccc(C2NC(=O)c3ccccc3N2)s1 (stereo not given)	13	2.1*	1.1	2	8%	nt
N=c1c(C(=O)NC2CCCC2)cc2c(=O)n3ccccc3nc2n1CCN1CCOCC1	0	1.9	1.1	10	5%	nt
COc1ccc(-c2nc(C#N)c(N3CCCCCC3)o2)cc1OC	16	3.9*	1.1	13	15%	nt
O=C(CN(C(=O)CNS(=O)(=O)c1ccccc1)c1ccc2c(c1)OCCO2)NCc1ccco1	19	1.1	1	6	8%	i
Cc1c(C(=O)OCC(C)(C)CN(C)C)oc2ccccc12	6	0.9	1	9	5%	+
Cc1sc2ncnc(NCC(c3ccco3)N(C)C)c2c1C (stereo not given)	30*	1.1	1.1	56*	29%	i
CCOc1ccccc1OCC(=O)Nc1ccc(N2CCCCC2)cc1	0	1.1	1	4	16%	+
O=c1[nH]c2cc3c(cc2cc1CN(CC1CCCO1)S(=O)(=O)c1ccccc1)OCCO3 (stereo not given)	0	3.8*	1.1	7	4%	nt
CC1(C)CC(=O)C2=C(C1)N(CCN1CCOCC1)C1=C(C(=O)CC(C)(C)C1)C2c1cccc(F)c1	3	4.8*	1	2	3%	nt
COC(=O)c1[nH]c2ccc(C)cc2c1NC(=O)C1=COCCO1	14	1.7	1.1	11	15%	i
